What all share (conditions): mRNA level, 48 h; actives raise or lower the signal
Read-out in assay [1]: Cytochrome P450 7A1 (Homo sapiens) (UniProt P22680)
Kind of assay: LTEA_HepaRG_CYP7A1: Life Technologies and Expression Analysis (LTEA) Assay for Cytochrome P450 7A1 (CYP7A1) using HepaRG (AID 2283496). In short, it runs like this: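 HepaRG, 48 h exposure, 8-pt half-log series from 100 uM, 0.5% DMSO vehicle, duplicates. Readout: TaqMan qRT-PCR mRNA vs three housekeeping genes; bidirectional curve fit against DMSO baseline.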

Read-out in assay [2]: Glutathione S-Transferase (GSTA2), GSTA2 (gene 2939)
Kind of assay: LTEA_HepaRG_GSTA2: Life Technologies and Expression Analysis (LTEA) Assay for Glutathione S-Transferase (GSTA2) using HepaRG (AID 2283497). In short, it runs like this: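 GSTA2 transcript levels came from Fluidigm TaqMan qRT-PCR normalized to three housekeeping genes, fitted in both directions against DMSO. HepaRG cultures received chemicals for 48 h in serum-free induction medium (0.5% DMSO), 8 half-log concentrations up to 100 uM, duplicate.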

Read-out in assay [3]: growth arrest and DNA damage 45 (GADD45G), GADD45G (gene 10912)
Description: LTEA_HepaRG_GADD45G: Life Technologies and Expression Analysis (LTEA) Assay for growth arrest and DNA damage 45 (GADD45G) using HepaRG (AID 2283499). In short, it runs like this: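 GADD45G transcript level by qRT-PCR (housekeeping-normalized: ACTB, GAPDH, POLR2A) after 48 h chemical treatment of a single HepaRG lot in serum-free induction medium; eight-point half-log series up to 100 uM in 0.5% DMSO, duplicates, up- or down-regulation scored.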

Read-out in assay [4]: Glutamate-cysteine ligase regulatory (GCLM), GCLM (gene 2730)
Description: LTEA_HepaRG_GCLM: Life Technologies and Expression Analysis (LTEA) Assay for Glutamate-cysteine ligase regulatory (GCLM) using HepaRG (AID 2283500). In short, it runs like this:
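GCLM expression quantified by qRT-PCR, normalized to three housekeeping genes, after 48 h chemical treatment of HepaRG cells in duplicate at 8 concentrations (top 100 uM, half-log steps, 0.5% DMSO). Changes fitted both directions against vehicle.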

Read-out in assay [5]: Heat shock 70 kDa protein 1 (HSPA1A), gene 3303
Kind of assay: LTEA_HepaRG_HSPA1A: Life Technologies and Expression Analysis (LTEA) Assay for Heat shock 70 kDa protein 1 (HSPA1A) using HepaRG (AID 2283502). In short, it runs like this: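 HSPA1A expression measured by qRT-PCR with ACTB/GAPDH/POLR2A normalization; curves fitted in both directions relative to DMSO vehicle. Exposure: 48 h in HepaRG cells, duplicate 8-point half-log series from 100 uM, 0.5% DMSO, serum-free induction medium.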

Read-out in assay [6]: 3-Hydroxy-3-Methylglutaryl-CoA Synthase 2 (HMGCS2), HMGCS2 (gene 3158)
Description: LTEA_HepaRG_HMGCS2: Life Technologies and Expression Analysis (LTEA) Assay for 3-Hydroxy-3-Methylglutaryl-CoA Synthase 2 (HMGCS2) using HepaRG (AID 2283504). In short, it runs like this:
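Readout is HMGCS2 transcript by qRT-PCR, housekeeping-normalised (ACTB/GAPDH/POLR2A) and fitted bidirectionally against 0.5% DMSO. Differentiated HepaRG cells received chemicals 48 h, duplicate wells, eight half-log concentrations topping at 100 uM.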

Read-out in a further assay: HGF (gene 3082)
Kind of assay: LTEA_HepaRG_HGF: Life Technologies and Expression Analysis (LTEA) Assay for Hepatocyte Growth Facto (HGF) using HepaRG (AID 2283505). In short, it runs like this: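 HGF transcript was quantified by TaqMan qRT-PCR against three housekeeping genes after 48 h treatment of HepaRG cells. Exposure ran in duplicate over eight half-log steps topping at 100 uM in 0.5% DMSO vehicle.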

Read-out in assay [7]: Insulin Like Growth Factor 1 (IGF1), IGF1 (gene 3479)
Kind of assay: LTEA_HepaRG_IGF1: Life Technologies and Expression Analysis (LTEA) Assay for Insulin Like Growth Factor 1 (IGF1) using HepaRG (AID 2283506). In short, it runs like this:
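Expression measured by TaqMan qRT-PCR on a Fluidigm array, with three housekeeping genes for normalisation, after 48 h treatment of HepaRG cells. Top concentration 100 uM with half-log steps, 0.5% DMSO vehicle, bidirectional fit.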

Read-out in assay [8]: Intercellular Adhesion Molecule 1 (ICAM1), ICAM1 (gene 3383)
Kind of assay: LTEA_HepaRG_ICAM1: Life Technologies and Expression Analysis (LTEA) Assay for Intercellular Adhesion Molecule 1 (ICAM1) using HepaRG (AID 2283507). In short, it runs like this: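 ICAM1 transcript levels measured by qRT-PCR, normalized to three housekeeping genes (ACTB, GAPDH, POLR2A), after 48 h chemical exposure of HepaRG cells. Duplicate eight-point half-log series from 100 uM in 0.5% DMSO; gain or loss fitted against vehicle.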

Read-out in assay [9]: Insulin-like growth factor-binding protein 1 (IGFBP1), IGFBP1 (gene 3484)
Description: LTEA_HepaRG_IGFBP1: Life Technologies and Expression Analysis (LTEA) Assay for Insulin-like growth factor-binding protein 1 (IGFBP1) using HepaRG (AID 2283508). In short, it runs like this: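 Read-out is qRT-PCR transcript level normalized to three housekeeping genes, fitted in both directions against 0.5% DMSO. Differentiated HepaRG cells received eight half-log concentrations (top 100 uM) in duplicate for 48 h in serum-free induction medium.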

Read-out in assay [10]: Interleukin 6 Receptor (IL6R), IL6R (gene 3570)
Description: LTEA_HepaRG_IL6R: Life Technologies and Expression Analysis (LTEA) Assay for Interleukin 6 Receptor (IL6R) using HepaRG (AID 2283510).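 As to AC50: differentiated human HepaRG liver cells in serum-free induction medium.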 In short, it runs like this: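 IL6R transcript level by qRT-PCR after 48 h chemical exposure (8-point, half-log, max 100 uM, 0.5% DMSO vehicle) of HepaRG cells in serum-free induction medium. Normalized to three housekeeping genes; curves fitted in both directions relative to DMSO.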

Read-out in assay [11]: Potassium channel subfamily K member 1 (KCNK1), KCNK1 (gene 3775)
Kind of assay: LTEA_HepaRG_KCNK1: Life Technologies and Expression Analysis (LTEA) Assay for Potassium channel subfamily K member 1 (KCNK1) using HepaRG (AID 2283511). In short, it runs like this:
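KCNK1 transcript measured by TaqMan qRT-PCR against three housekeeping genes, after HepaRG cells were treated 48 h with eight half-log concentrations (top 100 uM, 0.5% DMSO). Curves fitted bidirectionally relative to vehicle.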

Read-out in assay [12]: Keratin 19 (KRT19), KRT19 (gene 3880)
Kind of assay: LTEA_HepaRG_KRT19: Life Technologies and Expression Analysis (LTEA) Assay for Keratin 19 (KRT19) using HepaRG (AID 2283512). In short, it runs like this:
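KRT19 transcript measured by TaqMan qRT-PCR, referenced to three housekeeping genes, after HepaRG cells received test chemicals for 48 h. Eight half-log concentrations, top 100 uM, 0.5% DMSO vehicle; increases and decreases both fitted.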

Read-out in assay [13]: JUN Transcription Factor, JUN (gene 3725)
Description: LTEA_HepaRG_JUN: Life Technologies and Expression Analysis (LTEA) Assay for JUN Transcription Factor using HepaRG (AID 2283513). In short, it runs like this: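 mRNA measured by TaqMan qRT-PCR after 48 h chemical exposure of HepaRG cultures; normalization to three housekeeping genes. Duplicate eight-point half-log curves from 100 uM in 0.5% DMSO; gain or loss fitted against DMSO baseline.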

Read-out in assay [14]: Lipase C (LIPC), LIPC (gene 3990)
Description: LTEA_HepaRG_LIPC: Life Technologies and Expression Analysis (LTEA) Assay for Lipase C (LIPC) using HepaRG (AID 2283514). In short, it runs like this:
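LIPC expression was quantified by qRT-PCR against three housekeeping genes (ACTB, GAPDH, POLR2A). Differentiated human HepaRG cells received eight half-log doses (top 100 uM, 0.5% DMSO) in duplicate for 48 h; fitting bidirectional relative to DMSO.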

Read-out in assay [15]: Lipoprotein lipase (LPL), LPL (gene 4023)
Kind of assay: LTEA_HepaRG_LPL: Life Technologies and Expression Analysis (LTEA) Assay for Lipoprotein lipase (LPL) using HepaRG (AID 2283515). In short, it runs like this:
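LPL transcript levels quantified by TaqMan qRT-PCR against three housekeeping genes after 48 h chemical treatment of HepaRG cells. Eight-point half-log series from 100 uM in 0.5% DMSO, tested in duplicate; bidirectional fitting versus vehicle.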

Read-out in assay [16]: Interleukin 6 (IL6), IL6 (gene 3569)
Kind of assay: LTEA_HepaRG_IL6: Life Technologies and Expression Analysis (LTEA) Assay for Interleukin 6 (IL6) using HepaRG (AID 2283509). In short, it runs like this: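 Transcript levels, normalized to three housekeeping genes, were quantified by qRT-PCR after 48 h chemical treatment of HepaRG cells. Eight-point half-log series from 100 uM in 0.5% DMSO, duplicates. Fitted both directions against DMSO baseline.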

Read-out in assay [17]: Hypoxia-inducible factor 1-alpha (Homo sapiens) (UniProt Q16665)
Description: LTEA_HepaRG_HIF1A: Life Technologies and Expression Analysis (LTEA) Assay for Hypoxia-inducible factor 1 (HIF1A) Trancription factor using HepaRG (AID 2283503). In short, it runs like this:
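HIF1A transcript level read by qRT-PCR (ACTB, GAPDH, POLR2A normalization) after 48 h chemical exposure of HepaRG cultures. Eight half-log concentrations, top 100 uM, 0.5% DMSO vehicle, duplicates; bidirectional curve fit against DMSO baseline.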

Each structure is given as a SMILES string. The source made the active and inactive calls. The calls were made as follows: active = hit-call score of the fitted dose curve at least 0.9, where 1 is the maximum; inactive = score below 0.9.

Chain of Hypoxia-inducible factor 1-alpha (Homo sapiens) (Q16665 whole entry, looked up): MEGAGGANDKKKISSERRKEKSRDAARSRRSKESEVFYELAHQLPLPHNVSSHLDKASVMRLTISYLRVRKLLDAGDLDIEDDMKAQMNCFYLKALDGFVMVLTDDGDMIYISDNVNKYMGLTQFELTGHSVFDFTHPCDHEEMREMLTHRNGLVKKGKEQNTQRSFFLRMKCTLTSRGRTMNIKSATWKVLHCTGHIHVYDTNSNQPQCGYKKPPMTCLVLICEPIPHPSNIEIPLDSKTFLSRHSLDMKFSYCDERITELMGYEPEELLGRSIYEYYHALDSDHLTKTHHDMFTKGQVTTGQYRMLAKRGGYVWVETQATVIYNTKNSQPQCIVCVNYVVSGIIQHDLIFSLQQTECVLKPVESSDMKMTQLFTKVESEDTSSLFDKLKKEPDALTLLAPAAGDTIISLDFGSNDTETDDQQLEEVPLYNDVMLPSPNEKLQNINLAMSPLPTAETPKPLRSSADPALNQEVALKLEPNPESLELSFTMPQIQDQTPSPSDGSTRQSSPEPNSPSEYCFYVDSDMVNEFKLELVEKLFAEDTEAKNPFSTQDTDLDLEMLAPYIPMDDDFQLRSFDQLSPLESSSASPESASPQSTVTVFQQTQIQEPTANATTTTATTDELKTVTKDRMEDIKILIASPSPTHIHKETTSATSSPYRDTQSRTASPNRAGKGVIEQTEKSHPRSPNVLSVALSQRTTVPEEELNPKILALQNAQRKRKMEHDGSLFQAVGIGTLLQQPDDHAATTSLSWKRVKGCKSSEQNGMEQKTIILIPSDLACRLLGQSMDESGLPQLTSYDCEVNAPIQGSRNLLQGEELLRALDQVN

Usually AC50 stands for the concentration giving half of the maximal activity seen. Take `NC(=O)NN=Cc1ccc([N+](=O)[O-])o1`: the AC50 is 13.6 µM (active) in assay [1]; 9.92 µM (active) in assay [4]; 13.3 µM (active) in assay [6]; 12.4 µM (active) in the assay with HGF (gene 3082); 9.92 µM (active) in [7]; 0.211 µM (active) in [8]. The AC50 in assay [9] is 50 µM (active); in [11], 0.223 µM (active); in [13], 11.6 µM (active); in [14] it was 0.233 µM (active). Besides, the call in assay [2], in assay [3], in [5], in [10], in [12] and in assay [15] was inactive.

Turning to `CCN(CC)C(=S)SSC(=S)N(CC)CC`, the compound was called inactive in [1], in assay [2], in assay [3], in assay [4], in assay [5] and in assay [6]. Further, the compound was called inactive in assay [7], in assay [8], in [9], in assay [16], in [10] and in assay [11]. For the same compound, the compound was classed as inactive in assay [12], in assay [13], in assay [14] and in assay [15].

Take `c1ccc2c(c1)-c1cccc3c1c-2cc1ccccc13`: the AC50 in assay [1] is 15.6 µM (active); in assay [2], 17.9 µM (active); in assay [3], 14 µM (active); in assay [5], 18.5 µM (active); in assay [6], 16.1 µM (active); with HGF (gene 3082) it was 50 µM (active). Moreover, the AC50 was 16 µM (active) in assay [7]; 2.54 µM (active) in assay [9]; 11.1 µM (active) in assay [10]; 1.4 µM (active) in assay [12]; 13.3 µM (active) in [14]; 5.49 µM (active) in assay [15]. The result in assay [4], in assay [17], in assay [8], in assay [11] and in assay [13] was inactive.

Take `CCOc1ccc2[nH]cc(C(=O)NCc3ccccc3)c(=O)c2n1`: the compound was classed as inactive in [1], in assay [2], in assay [3], in assay [4], in assay [5] and in assay [17]. Moreover, the call (in assay [6]; in the assay with HGF (gene 3082); in assay [8]; in [9]; in assay [10]; in [11]) was inactive. Also, the compound was classed as inactive in [13], in assay [14] and in assay [15]. Further, the values for the AC50 in assay [7] and in assay [12] were 15.8 µM (active) and 12.1 µM (active), respectively.

These data come from PubChem BioAssay (EPA / NIEHS).
